A number with no mark means an inactive call. Calls of active or inactive are those of the source.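 The calls were made as follows: active = z-score of at least 1.8 in each of two replicates, scored against plate mean and spread of sample wells; inactive = the rest.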

A short description of the experiment: viability rescue of complex I mutant cybrids, primary screen, cell-based, galactose medium, ATP luminescence (AID 1645843).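 Also: positive z means more ATP and so rescue of galactose-driven cybrid death.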 The note with it: complex I mutant cybrid cells, 72 h, hits give high values.
For `CCc1nc(C)ccc1OCC(=O)N1CCc2[nH]nc(C3CCC3)c2C1`, the z-score was -0.6.
With `COc1ccc2nc(Cn3cnc4sc(C)cc4c3=O)[nH]c2c1` the figure was 0.395; with `Cc1cnc(CN(C)Cc2ccc(-c3nc(C(F)(F)F)c(C)c(=O)[nH]3)cc2)[nH]1`, -0.58; with `CC1Cc2cc(C(=O)N3CCC(Cn4cc(C5CC5)nn4)CC3)ccc2O1` (stereo not given), -0.53.
For the compound `CCC1CN(C(=O)c2cc(-c3cnn(C)c3)nc3c(C)cccc23)CCN1C` (stereo not given), the z-score is -0.31.
Consider `Cc1cc(C)c(CN[C@@H](C)C(C)C)c(C)c1CO`, for which the z-score was -0.51.
With `COc1cccc(-n2cc(-c3ccnc(N4CCCN(C(C)=O)CC4)n3)cn2)c1` the figure was -1.14; with `O=C1CN(c2ncnc3nc[nH]c23)CCN1C1CCCCC1`, 1.14; with `CCCCn1nnnc1NC(=O)N1C2CCCCC1CCC2`, 0.915.
Take `Cc1ccc2c(C(=O)N3CCCC3c3nc(C)no3)cc(-c3cnn(C)c3)nc2c1` (stereo not given): the z-score was -0.585.
With `O=C(CCn1cnnn1)N1CCc2[nH]nc(-c3ccc4c(c3)OCO4)c2C1` the figure was 0.465; with `CC(C)CCC(C)N[C@H](CO)Cc1ccccc1` (stereo not given in full), -0.5; with `CCCCn1cc(-c2cc(C(=O)N3CCCC3)c3cccc(C)c3n2)cn1`, 2.59 (active).
Next, `OCCCCCNc1nccc(-c2cnn(-c3ccccc3F)c2)n1`: -0.905; `c1cnn(-c2ccc(N3CCC(N4CCC4)CC3)cc2)c1`: -0.48.
Regarding `CC(C)=CCC/C(C)=C/CNCCCc1ccncc1`, the z-score was -0.52.
In the case of `CC(=O)c1c(C)nn(CC(=O)Nc2ccnn2C2CCCCC2)c1C`, the z-score was 0.2.
Next, `CCCCc1cc(=O)[nH]c(-c2ccc(CN3CCC(F)(F)CC3)cc2)n1`: 0.255.
With `COc1ccc(-c2ccc3cc(Cl)ccc3n2)c(OC)c1` the figure was 1.15; with `CCCCCNC(=O)N1CCC2(CC1)Nc1ccccc1N(CC1CC1)C2=O`, 0.705; with `CCn1nc(C(C)C)cc1C(=O)N1CCC(n2cc(CC(C)C)nn2)CC1`, -0.55.
Next, `CCC(CC)CN1CCC(N2CCSCC2)CC1`: -0.55; `Cc1ccccc1-c1cccc(N2CCC(N3CCN(C)C(C)C3)CC2)c1` (stereo not given): 1.36.
As to `Cc1c(C(F)(F)F)nc(-c2ccc(CN3CCN(C)C(=O)C3)cc2)[nH]c1=O`, the z-score was -0.5.
On to `Cc1nn(C)c(C)c1-c1ccnc(NCC(C)Oc2cccnc2)n1` (stereo not given), for which the z-score is 1.26.
Next, `CN1CCN(C(=O)c2ccc3c(c2)CCO3)CC1=O`: 0.07.
In the case of `CCOC(=O)c1cc(C)nc(N2CCCC(c3nc(C(C)C)no3)C2)n1` (stereo not given), the z-score was -0.54.
With `OC1(c2ccccc2)CCN(Cc2ccc(F)cc2Cl)C1` (stereo not given) the figure was -0.93.
Next, `CCCC(C)c1nc2c(cnn2CC(C)C)[nH]1` (stereo not given): 1.06.
For `CC(C)CC1(CO)CCCN(C(=O)c2cccc(C#CC(C)(C)O)c2)C1` (stereo not given), the z-score is -0.79.
Consider `CCC(CC)(CCC#N)CNC1CCOC(C)(C)C1` (stereo not given), for which the z-score is -0.485.
With `CCC(C)C(c1nc(C(C)C)no1)N1Cc2ccccc2C1=O` (stereo not given) the figure was -0.17.
In the case of `CCCC(NC(=O)c1ccc(C#N)cc1)c1ccccc1` (stereo not given), the z-score was -0.32.
`CCCC(C)c1nc2c(cnn2C(C)C(C)C)[nH]1` (stereo not given): the z-score is -1.01.
With `CCOC(=O)c1ccc(N2CCC(c3ccccc3F)C2)nc1` (stereo not given) the figure was -0.015.
Next, `NC(=O)NCc1cn(CC2CCN(C(=O)CC3CCCCCC3)CC2)nn1`: -0.605; `CC(=O)c1ccccc1-c1ccc2ccccc2n1`: -0.515.
Next, `CCn1ncc(NC(=O)Cn2ccc(C(=O)OC)n2)n1`: -0.44.
With `COC(=O)c1ccc(N2CCC(c3ccccc3Cl)C2)nc1` (stereo not given), the z-score is 0.895.
With `CCCCCC(=O)N1CCC(n2cc(C3CCCC3)nn2)CC1` the figure was 0.965.

(Values after PubChem BioAssay.)
